For seven sequences, PBM binding z-score results are on record in the supplement of paper PMC6555819.

Assay in all cases: PBM binding z-score (relative to random genomic background probes); higher = stronger binding; sequences stand for … in GC…GCGATTGACAGCGTAGAATGAAGG
Experiment [1] deals with FXR:RXRa (NR concentration 270 nM, RXRa partner concentration 90 nM). The gist of the method: (§1)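 Ligand-free nuclear receptor dimers were applied to custom Agilent 4×180K protein-binding microarrays whose double-stranded probes carried direct-repeat seeds, single-nucleotide variants, half-site ablations and random human genomic background sequences in 34-nt variable regions. Incubation lasted 1 h. Binding z-scores were computed against the random background probes from regression-normalized fluorescence.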

Experiment [2] deals with LXRa:RXRa (NR concentration 270 nM, RXRa partner concentration 90 nM). In short, it runs like this: as §1
For experiment [3], the system named is LXRa homodimer (NR concentration 270 nM). The gist of the method:
as §1

For experiment [4], the system named is LXRb:RXRa (NR concentration 270 nM, RXRa partner concentration 90 nM). The gist of the method:
as §1

The test system of experiment [5] is LXRb homodimer (NR concentration 270 nM). In short, it runs like this: as §1
Experiment [6] relates to PPARa:RXRa (NR concentration 270 nM, RXRa partner concentration 90 nM). The gist of the method: as §1
Experiment [7] has as its system PPARg:RXRa (NR concentration 180 nM, RXRa partner concentration 90 nM). The gist of the method: as §1
Experiment [8] has as its system PPARg:RXRa 270nM:90nM, anti-RXR (NR concentration 270 nM, RXRa partner concentration 90 nM). The gist of the method: as §1
Experiment [9] relates to PPARg:RXRa 30nM:10nM, anti-RXR (NR concentration 30 nM, RXRa partner concentration 10 nM). The gist of the method: as §1
The test system of experiment [10] is PPARg:RXRa 90nM:30nM, anti-RXR (NR concentration 90 nM, RXRa partner concentration 30 nM). In short, it runs like this: as §1
Experiment [11] concerns PPARg:RXRa DBDmut IVT, anti-RXR (DBD mutation: RXRa K156A/R161A, NR concentration 270 nM, RXRa partner concentration 90 nM). In short, it runs like this:
as §1

Experiment [12] relates to PPARg:RXRa IVT, anti-PPARg (NR concentration 270 nM, RXRa partner concentration 90 nM). The gist of the method: as §1
In experiment [13] the test system is PPARg DBDmut:RXRa IVT, anti-PPARg (DBD mutation: PPARg1 K132A/R137A, NR concentration 270 nM, RXRa partner concentration 90 nM). The gist of the method:
as §1

Experiment [14] concerns PPARg DBDmut IVT, anti-PPARg (DBD mutation: PPARg1 K132A/R137A, NR concentration 270 nM). In short, it runs like this:
as §1

The subject of experiment [15] is PPARg homodimer (NR concentration 180 nM). In short, it runs like this: as §1
Experiment [16] concerns PXR:RXRa (NR concentration 270 nM, RXRa partner concentration 90 nM). In short, it runs like this:
as §1

Experiment [17] has as its system PXR homodimer (NR concentration 270 nM). The gist of the method:
as §1

Experiment [18] has as its system RARa:RXR (NR concentration 270 nM, RXRa partner concentration 90 nM). The gist of the method:
as §1

In experiment [19] the test system is RARa homodimer (NR concentration 270 nM). The gist of the method:
as §1

The test system of experiment [20] is RARb:RXRa (NR concentration 270 nM, RXRa partner concentration 90 nM). The gist of the method:
as §1

In the case of ATCTCTAGGTCACAAGTTCAGTGAAAGAGAGGAC, the PBM binding z-score in [1] was determined as 3.91; in experiment [2], 4.68; in experiment [3], 3.14; in [4], 3.08; in [5] it was 2.24; in experiment [6], 4.35. Moreover, the PBM binding z-score in [7] turned out to be 6.67; in [8], 5.95; in experiment [9] it was 3.16; in [10], 5.39; in experiment [11], 6.82; in experiment [12] it was 6.99. The PBM binding z-score in experiment [13] was found to be 2.94; in [14] it was 2.5; in experiment [15], 2.82; in experiment [16], 3.7; in experiment [17], 2.65; in experiment [18] it was 3.86. Besides, the PBM binding z-score in experiment [19] worked out at 1.69; in [20], 4.5.
For ACAGACGGGTGATGAAGGTAACTCAGGCTATCAT, the PBM binding z-score in experiment [1] was -0.328; in experiment [2], -0.456; in [3], -0.165; in experiment [4], -0.422; in [5], -0.384; in experiment [6], -0.198. In addition, the PBM binding z-score in experiment [7] is 0.613; in experiment [8], -0.161; in [9], 0.108; in experiment [10], -0.458; in [11] it was -0.229; in [12] it was 0.424. Also, the PBM binding z-score is 0.246 in [13]; -0.242 in experiment [14]; -0.329 in experiment [15]; -0.323 in experiment [16]; -0.116 in [17]; -0.078 in [18]. In addition, the PBM binding z-score in [19] was -0.0586; in experiment [20] it was -0.204.
With ATACCAAGGTGATCGTGAGGTCGTTGAGACTAAC, the PBM binding z-score in experiment [1] turned out to be 1.86; in [2], 1.27; in experiment [3] it was 0.536; in experiment [4], 0.968; in experiment [5], 0.251; in experiment [6] it was 1.55. Moreover, the PBM binding z-score was 0.356 in experiment [7]; 0.352 in [8]; -0.174 in experiment [9]; -0.0872 in [10]; 0.478 in experiment [11]; 1.15 in experiment [12]. For the same sequence, the PBM binding z-score in experiment [13] was 0.272; in [14], -0.217; in experiment [15], 0.626; in [16], 2.93; in experiment [17] it was 1.28; in [18], 1.91. Besides, the figures for the PBM binding z-score in experiment [19] and in experiment [20] were 0.197 and 1.39, respectively.
For AATACAGGGTCATCGTAGGCAAGAGTACGCACAG, the PBM binding z-score in experiment [1] stood at 7.68; in experiment [2] it was 6.03; in experiment [3], 2.1; in experiment [4], 4.59; in experiment [5], 1.4; in experiment [6] it was 5.83. Also, the PBM binding z-score is 7 in experiment [7]; 6.27 in experiment [8]; 3.31 in experiment [9]; 4.97 in [10]; 2.91 in [11]; 4.3 in experiment [12]. Further, the PBM binding z-score was 1.57 in experiment [13]; 1.49 in [14]; 4.01 in experiment [15]; 4.55 in experiment [16]; 0.721 in [17]; 5.8 in [18]. Also, the PBM binding z-score in experiment [19] was 1.82; in experiment [20] it was 4.46.
In the case of CCTAGCAGGTCAGGGTCACTCAAGCATTTCGCTT, the PBM binding z-score in [1] is 4.58; in experiment [2], 3.54; in [3], 0.113; in experiment [4], 3.41; in experiment [5] it was -0.723; in experiment [6], 4.61. Also, the PBM binding z-score was determined as 3.59 in experiment [7]; 4.22 in experiment [8]; 1.09 in [9]; 3.27 in experiment [10]; 3.35 in experiment [11]; 4 in experiment [12]. Further, the PBM binding z-score in experiment [13] was -0.304; in experiment [14] it was -1.12; in experiment [15] it was 2.56; in [16], 3.91; in [17], 0.115; in [18] it was 4.5. Also, the PBM binding z-score in [19] stood at 0.487; in experiment [20] it was 4.2.
Turning to GCTAGCAGGCCATTTGGGTCACTCGATGACGGGC, the PBM binding z-score is -0.0398 in experiment [1]; -0.0743 in [2]; -0.738 in [3]; -0.0448 in [4]; -0.791 in [5]; 1.25 in [6]. In addition, the PBM binding z-score is 0.641 in [7]; 0.713 in [8]; -0.472 in experiment [9]; 0.633 in experiment [10]; 2.18 in [11]; 2.18 in [12]. The PBM binding z-score is -0.31 in experiment [13]; -1.28 in experiment [14]; -0.101 in [15]; 0.388 in experiment [16]; -0.29 in experiment [17]; 0.794 in experiment [18]. The PBM binding z-score in [19] is -0.742; in [20], 1.39.
Consider ATACCAAGGTGATCGTGAGGTCGTTAATACTAAC, for which the PBM binding z-score in experiment [1] was 1.59; in [2], 1.12; in [3], 0.651; in [4], 1.37; in [5], -0.102; in experiment [6], 1.55. The PBM binding z-score in experiment [7] was 0.445; in experiment [8], 0.146; in [9], -0.147; in experiment [10], 0.0284; in experiment [11] it was 0.582; in experiment [12], 1.08. Further, the PBM binding z-score in experiment [13] stood at 0.575; in experiment [14], 0.441; in [15], 1.01; in experiment [16], 3.26; in [17], 1.7; in experiment [18], 2.15. Also, the figures for the PBM binding z-score in experiment [19] and in [20] were 0.0918 and 1.44, respectively.
